Measured values published in PubChem BioAssay AID624483 (NMMLSC, 2012).
The whole screen tested about 360,000 compounds, of which about 11,000 (3.1%) were called active. Not shown: some 2% with an inconclusive outcome. The list comes from a sample in which actives are over-represented; it also holds similar structures and randomly drawn compounds. Values without a mark were called inactive. Rule as the data show it: active = fluorescence intensity above about 16000; inconclusive = no clear call, values can overlap the other calls; inactive = below that.

Experiment: compound fluorescence in toxin protease inhibitor counterscreen, primary screen, artefact control for toxin protease inhibitor project, biochemical, multiplex microsphere, HTS (AID 624483)
Settings: compound autofluorescence counterscreen, microsphere flow cytometry; active compounds read high
`Cc1ccccc1C(OCCN(C)C)C1CCCCC1` (stereo not drawn) gave a fluorescence intensity of 2370.
`O=C(COc1ccc2oc3c(c2c1)CCCC3)Nc1ccccn1` gave a fluorescence intensity of 3750.
In the case of `COCCn1c(SCc2nc3cc(OC)c(OC)cc3c(=O)[nH]2)nnc1-c1ccncc1`, the fluorescence intensity is reported as 3550.
Work on `COC(=O)[C@@]1(Cc2ccc(F)cc2)[C@H]2c3cc(C(=O)N(C)C)n(CCc4c[nH]c5ccc(OC)cc45)c3C[C@H]2CN1C(=O)c1ccccc1` yielded a fluorescence intensity of 6230.
`Cc1ccc(NC(=O)NC(=O)c2ccccc2)cc1F` gave a fluorescence intensity of 4110.
With `Cc1nc(SCC(=O)N2CCc3ccccc3C2)c2c(C)c(C)sc2n1` the fluorescence intensity was 5870.
With `CN(C)CCN1CCN(c2cc(-c3cccc(Cl)c3)nc3ccnn23)CC1` the fluorescence intensity was 3570.
In the case of `COc1cc(CNc2ncnc3c2ncn3[C@H]2CN(Cc3cccs3)C[C@@H](CO)O2)cc(OC)c1OC`, the fluorescence intensity is reported as 2940.
Work on `COc1ccc(OCCNS(=O)(=O)Cc2ccccc2)cc1` yielded a fluorescence intensity of 2820.
`Nc1ccccc1Sc1cc(Cl)nnc1Cl` showed a fluorescence intensity of 3840.
For `O=C(C(Cl)Cl)N1CCN(c2ccccn2)CC1`, the fluorescence intensity was 2340.
Compound `COc1ccc(S(=O)(=O)NC(C)C(=O)N2CCCCCC2)cc1` (stereo not drawn) has a fluorescence intensity of 3500.
With `CN1OC[C@@H]2CN(S(=O)(=O)c3cccc4ccccc34)[C@H](c3ccc(N4CCCCC4)cc3)C[C@@H]21` the fluorescence intensity was 25600 (active).
Compound `COC(=O)Cc1ccc(OC2(C)CCN(Cc3ccc4c(c3)OCCO4)C2)cc1` (stereo not drawn) has a fluorescence intensity of 2970.
`Cc1occc1C(=O)Nc1cccc(S(=O)(=O)N2CCOCC2)c1` showed a fluorescence intensity of 3850.
In the case of `COc1ccc(C(=O)CC(=O)c2ccc(C)cc2)c(O)c1`, the fluorescence intensity is reported as 4090.
In the case of `O=c1oc2ccccc2c(=O)c2ccccc12`, the fluorescence intensity is reported as 3730.
In the case of `CCOC(=O)C1CCN(C(=O)COc2cccc3ccccc23)CC1`, the fluorescence intensity is reported as 5570.
With `O=C(CNS(=O)(=O)c1ccc(Br)s1)NCc1ccc2c(c1)OCO2` the fluorescence intensity was 24800 (active).
For `COC(=O)C1C(=O)NCC1c1ccc(C)cc1` (stereo not drawn), the fluorescence intensity was 15900.
In the case of `CCCS(=O)(=O)NC(=O)C1(C)CCN(C(=O)c2sccc2C)C1` (stereo not drawn), the fluorescence intensity is reported as 3570.
For `Cc1ccc(NC(=O)CCNS(=O)(=O)c2ccc3c(c2)oc(=O)n3C)cc1C`, the fluorescence intensity was 22000 (active).
Work on `CCOc1ccc(NC(=O)N(CCC(C)C)C(C)c2ccco2)cc1` (stereo not drawn) yielded a fluorescence intensity of 2150.
`COC(=O)c1ccccc1NS(=O)(=O)c1ccc2[nH]c(=O)[nH]c2c1` gave a fluorescence intensity of 2520.
In the case of `COc1ccc(-c2cc(NC=O)c3ncc(-c4cccc(C(=O)N(C)C)c4)n3c2)c(OC)c1`, the fluorescence intensity is reported as 3580.
In the case of `O=C1COc2ccc(NC(=O)N3CCN(c4ccc(F)cc4)CC3)cc2N1`, the fluorescence intensity is reported as 22400 (active).
With `COC(=O)c1nc(NC(=O)c2ccc(Cl)cc2)n[nH]1` the fluorescence intensity was 12500.
In the case of `COc1ccc(CCNC(=O)c2cc3sccc3n2C)cc1OC`, the fluorescence intensity is reported as 21800 (active).
In the case of `CCc1nc2c(OCC(N)=O)cccn2c1N(C)C(=O)c1ccc(OC)cc1`, the fluorescence intensity is reported as 3440.
Work on `CC(=O)Nc1ccc(NC(=O)CSc2nnc(COc3ccccc3C)n2CC2CCCO2)cc1` (stereo not drawn) yielded a fluorescence intensity of 3370.
`CCOc1ccc(C(C)=O)cc1COC(=O)CNC(=O)c1cccs1` showed a fluorescence intensity of 6570.
`Cc1cccc(CN2CCN(C3CN(Cc4ccccc4)S(=O)(=O)C3)CC2)c1` (stereo not drawn) showed a fluorescence intensity of 5880.
Compound `O=C(c1cc(S(=O)(=O)N2CCOCC2)ccc1Cl)N1CCOCC1` has a fluorescence intensity of 5390.
For `O=C(NCc1cccnc1)c1ccc2nc([C@@H]3O[C@H](CO)[C@H](O)[C@H](O)[C@H]3O)[nH]c2c1`, the fluorescence intensity was 3590.
With `Cc1ccn2c(=O)nc(SCC(=O)NCc3ccc4c(c3)OCO4)nc2c1` the fluorescence intensity was 5730.
`Cc1cccc(C(=O)OCC(=O)Nc2sccc2C(N)=O)c1C` showed a fluorescence intensity of 3570.
Compound `COC(=O)c1ccc(C2C(Oc3ccccc3C)C(=O)N2CCc2ccc(OC)c(OC)c2)cc1` (stereo not drawn) has a fluorescence intensity of 2780.
With `COc1ccc(COC[C@H](CC(C)C)N2CCN(C(=O)c3cccc(C(F)(F)F)c3)CCC2=O)cc1` the fluorescence intensity was 4210.
With `COc1cc(/C=N\NC(=O)c2nonc2N)c(OC)cc1Br` the fluorescence intensity was 2500.
`CC(=O)N1CCC(N(C(=O)Nc2ccc(Cl)cc2)C(C)C)CC1` gave a fluorescence intensity of 4610.
Compound `Cc1ccc2c(=O)cc(C(=O)NCCc3ccc(S(N)(=O)=O)cc3)oc2c1C` has a fluorescence intensity of 3650.
`CCC(=O)N1CCC(C)(C(=O)Nc2cc(OC)c(OC)c(OC)c2)C1` (stereo not drawn) gave a fluorescence intensity of 3060.
`COc1ccc(S(=O)(=O)N2CCCCCC2)cc1NC(=O)Cc1ccc(OC)c(OC)c1` gave a fluorescence intensity of 3920.
For `CCC(C)C(CO)NC(=O)/C=C/[C@H]1O[C@@H](n2cnc3c(NC(=O)c4ccccc4)ncnc32)[C@H](O)[C@@H]1O` (stereo partly drawn), the fluorescence intensity was 4240.
In the case of `CC(=O)NS(=O)(=O)c1ccc(N/C(N)=N/c2nc(C)cc(C)n2)cc1`, the fluorescence intensity is reported as 3910.
In the case of `Cn1cnc(S(=O)(=O)Nc2ccc3c(c2)OCCO3)c1`, the fluorescence intensity is reported as 3290.
With `CCCN(CCC)CCNC(=O)c1cc2c(C)nc3ccccc3c2o1` the fluorescence intensity was 23700 (active).
In the case of `Cc1nc2nc(C)c(CCC(=O)N3CCC4(CC3)OCCO4)c(C)n2n1`, the fluorescence intensity is reported as 8020.
`O=C(Cc1ccc(Br)cc1)NCCN1CCOCC1` gave a fluorescence intensity of 4390.
In the case of `OC(c1ccccc1)(c1ccccc1)C1CCN(CCCOc2ccccc2)CC1`, the fluorescence intensity is reported as 6640.
With `Clc1ccc(C=NC23CN4CN(CN(C4)C2)C3)cc1` the fluorescence intensity was 3520.
For `COc1ccc2oc(=N)c(C(=O)Nc3ccc(Br)cc3)cc2c1`, the fluorescence intensity was 2900.
In the case of `CN(C)CCCn1c(SCc2ccc(Cl)cc2)nnc1-c1ccncc1`, the fluorescence intensity is reported as 3820.
For `CNC(=S)N1N=C(c2ccccc2)CC1c1ccc(Br)cc1` (stereo not drawn), the fluorescence intensity was 23900 (active).
In the case of `CCOC(=O)c1c(-c2ccccc2)oc2ccc(OC(=O)N(C)C)cc12`, the fluorescence intensity is reported as 18300 (active).
For `S=C1SCN(CCN2CCOCC2)CN1Cc1ccccc1`, the fluorescence intensity was 24500 (active).
With `CN(C)/C=C/c1c(C#N)c(=O)ncn1Cc1ccccc1` the fluorescence intensity was 22600 (active).
Compound `O=C(CSc1nnc(-c2ccccn2)n1-c1ccccc1)Nc1ccc2c(c1)OCO2` has a fluorescence intensity of 2680.
In the case of `Cc1nc(SC(C)C)[nH]c(=O)c1Cc1ccccc1`, the fluorescence intensity is reported as 23800 (active).
`Cn1c(=O)c2c(nc(CN3CCOCC3)n2Cc2ccccc2)n(C)c1=O` showed a fluorescence intensity of 9090.
With `Cc1ccc(NC(=O)C2(N3CCC3=O)CCCCC2)cc1` the fluorescence intensity was 2510.
`C=CCNC(=O)CC12CC3CC(C1)CC(CC(=O)NCC=C)(C3)C2` gave a fluorescence intensity of 4730.
Work on `CCCCC(=O)N(C)c1c(CC)nc2c(OCc3ccc(S(C)(=O)=O)cc3)cccn12` yielded a fluorescence intensity of 4320.
In the case of `COc1cc(CCN=Cc2ccccc2O)c([N+](=O)[O-])cc1OC`, the fluorescence intensity is reported as 6170.
For `NC(=O)c1ccc(N2CCOCC2)nc1`, the fluorescence intensity was 2600.
`COc1ccc(-c2[nH]nc3c2C(c2ccncc2)C(C#N)=C(N)O3)cc1` (stereo not drawn) gave a fluorescence intensity of 3830.
For `COc1ccc2oc(=O)c(C(=O)O)cc2c1`, the fluorescence intensity was 20900 (active).
Compound `C[C@H]1Cn2cnc(C(=O)N[C@@H](Cc3c[nH]c4ccccc34)C(=O)OC(C)(C)C)c2C(=O)N1` has a fluorescence intensity of 3860.
Work on `Cc1ccc(F)c(S(=O)(=O)NC(=O)C2(C)CCN2C(=O)CCc2cccs2)c1` (stereo not drawn) yielded a fluorescence intensity of 3440.
`CC1(C(=O)NS(=O)(=O)C2CC2)CCCN(C(=O)CSc2ccccc2)C1` (stereo not drawn) showed a fluorescence intensity of 3670.
Compound `Cc1cc(Br)cn2c(Cc3ccsc3)c(-c3ccc(C#N)cc3)nc12` has a fluorescence intensity of 4980.
For `C(=N/N1CCN(c2ccccc2)CC1)/c1cccs1`, the fluorescence intensity was 23100 (active).
In the case of `Nc1ccccc1SCc1cc([N+](=O)[O-])cc2c1OCOC2`, the fluorescence intensity is reported as 22000 (active).
With `Cn1cc(CCC(=O)NCc2ccc3c(c2)OCO3)c2ccccc21` the fluorescence intensity was 22500 (active).
In the case of `CCCc1[nH]nc2c1C(c1ccc(Br)s1)C(C#N)=C(N)O2` (stereo not drawn), the fluorescence intensity is reported as 2790.
`CCN(c1ccccc1)S(=O)(=O)c1ccc(C(=O)Nc2ccccc2OC)cc1` showed a fluorescence intensity of 3100.
Compound `Clc1ccc(C[n+]2cc(-c3ccccc3)n3c2CCC3)cc1` has a fluorescence intensity of 3590.
`COC(=O)c1ccc(OCC(O)CN(CCO)CC(O)Cn2ccc3ccccc32)cc1` (stereo not drawn) showed a fluorescence intensity of 2540.
In the case of `COc1ccc(S(=O)(=O)NC(=O)C2(C)CCN2C(=O)c2ccccc2CCc2ccccc2)cc1` (stereo not drawn), the fluorescence intensity is reported as 3970.
In the case of `FC(F)(F)c1nnc2sc(-c3ccco3)nn12`, the fluorescence intensity is reported as 22400 (active).
Work on `Cc1[nH]c(C)c(S(=O)(=O)N2CCN(c3cccc(C(F)(F)F)c3)CC2)c1C(=O)N1CCCCC1` yielded a fluorescence intensity of 5140.
In the case of `O=C1CCC(=O)N1CCC(=O)N(C(=O)NC1CCCCC1)C1CCCCC1`, the fluorescence intensity is reported as 3950.
With `Cc1c(C(=O)Nc2ccccc2Cl)oc2ccc(S(=O)(=O)N3CCC4(CC3)OCCO4)cc12` the fluorescence intensity was 22400 (active).
Work on `O=C(NN=Cc1ccccc1O)C(=O)NN=Cc1ccccc1O` yielded a fluorescence intensity of 3880.
In the case of `O=C(COC(=O)CNC(=O)c1ccco1)Nc1ccc(F)cc1`, the fluorescence intensity is reported as 3560.
`CCOC(=O)N1CCN(C(=O)Cc2ccc(-n3c(=S)[nH]c4ccccc4c3=O)cc2)CC1` gave a fluorescence intensity of 10600.
With `CCNC(=O)N1CCN(S(=O)(=O)c2ccc3c(c2)OCCCO3)CC1` the fluorescence intensity was 5340.
In the case of `CCCCSc1nnc(-c2ccc(C)cc2)o1`, the fluorescence intensity is reported as 11000.
Compound `CCCCn1nnnc1C(c1cccc(OC)c1OC)N1CCN(C/C=C/c2ccccc2)CC1` (stereo not drawn) has a fluorescence intensity of 5960.
In the case of `Cc1ccc(N)cc1-n1c(C)ccc1C`, the fluorescence intensity is reported as 9500.
With `Nc1nnc(SCn2nnc3ccccc3c2=O)s1` the fluorescence intensity was 4300.
With `O=C(Nc1ccc(N2CCOCC2)cc1)c1cccc(S(=O)(=O)N2CCOCC2)c1` the fluorescence intensity was 2540.
`CCOc1ccc(Cl)cc1-c1cc(C(=O)NCc2cccs2)[nH]n1` showed a fluorescence intensity of 3900.
